# Experimental data published in the supplement of paper PMC6555819.
# How the values were obtained:
# Assay in all cases: PBM binding z-score (relative to random genomic background probes); higher = stronger binding; sequences stand for … in GC…GCGATTGACAGCGTAGAATGAAGG
# [1] = test system: FXR:RXRa (NR concentration 270 nM, RXRa partner concentration 90 nM)
# In short: (§1)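 Each nuclear receptor dimer, without ligand, was incubated for 1 h on custom Agilent 4×180K protein-binding microarrays. Binding was detected with antibodies against each partner (one per run), and scanned fluorescence was regression-normalized. The binding z-scores are referenced to random human genomic background probes.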
# [2] = test system: LXRa:RXRa (NR concentration 270 nM, RXRa partner concentration 90 nM)
# In short: as §1
# [3] = test system: LXRa homodimer (NR concentration 270 nM)
# In short: as §1
# [4] = test system: LXRb:RXRa (NR concentration 270 nM, RXRa partner concentration 90 nM)
# In short: as §1
# [5] = test system: LXRb homodimer (NR concentration 270 nM)
# In short: as §1
# [6] = test system: PPARa:RXRa (NR concentration 270 nM, RXRa partner concentration 90 nM)
# In short: as §1
# [7] = test system: PPARg:RXRa (NR concentration 180 nM, RXRa partner concentration 90 nM)
# In short: as §1
# [8] = test system: PPARg:RXRa 270nM:90nM, anti-RXR (NR concentration 270 nM, RXRa partner concentration 90 nM)
# In short: as §1
# [9] = test system: PPARg:RXRa 30nM:10nM, anti-RXR (NR concentration 30 nM, RXRa partner concentration 10 nM)
# In short: as §1
# [10] = test system: PPARg:RXRa 90nM:30nM, anti-RXR (NR concentration 90 nM, RXRa partner concentration 30 nM)
# In short: as §1
# [11] = test system: PPARg:RXRa DBDmut IVT, anti-RXR (DBD mutation: RXRa K156A/R161A, NR concentration 270 nM, RXRa partner concentration 90 nM)
# In short: as §1
# [12] = test system: PPARg:RXRa IVT, anti-PPARg (NR concentration 270 nM, RXRa partner concentration 90 nM)
# In short: as §1
# [13] = test system: PPARg DBDmut:RXRa IVT, anti-PPARg (DBD mutation: PPARg1 K132A/R137A, NR concentration 270 nM, RXRa partner concentration 90 nM)
# In short: as §1
# [14] = test system: PPARg DBDmut IVT, anti-PPARg (DBD mutation: PPARg1 K132A/R137A, NR concentration 270 nM)
# In short: as §1
# [15] = test system: PPARg homodimer (NR concentration 180 nM)
# In short: as §1
# [16] = test system: PXR:RXRa (NR concentration 270 nM, RXRa partner concentration 90 nM)
# In short: as §1
# [17] = test system: PXR homodimer (NR concentration 270 nM)
# In short: as §1
# [18] = test system: RARa:RXR (NR concentration 270 nM, RXRa partner concentration 90 nM)
# In short: as §1
# [19] = test system: RARa homodimer (NR concentration 270 nM)
# In short: as §1
# [20] = test system: RARb:RXRa (NR concentration 270 nM, RXRa partner concentration 90 nM)
# In short: as §1
Sequence,PBM binding z-score [1],PBM binding z-score [2],PBM binding z-score [3],PBM binding z-score [4],PBM binding z-score [5],PBM binding z-score [6],PBM binding z-score [7],PBM binding z-score [8],PBM binding z-score [9],PBM binding z-score [10],PBM binding z-score [11],PBM binding z-score [12],PBM binding z-score [13],PBM binding z-score [14],PBM binding z-score [15],PBM binding z-score [16],PBM binding z-score [17],PBM binding z-score [18],PBM binding z-score [19],PBM binding z-score [20]
ACTAGCAGGCCAAGGGTCACACAAGATTAGTCCG,3.44,3.18,0.449,3.38,-0.147,4.88,8.73,6.99,6.3,7.72,1.49,4.04,-0.112,-0.266,1.49,3.56,0.101,4.6,0.267,3.76
GGAACGAGGGCATTCGAGATGATAGCATGGCGAT,0.866,0.444,-0.191,-0.035,-0.591,1.38,1.36,0.68,0.253,0.521,2.56,2.34,-0.145,-0.476,-0.199,0.623,0.0214,0.232,-0.236,1.72
ATATGTAGGTTACCTCCGGGTCATTCAGGCTATG,2.86,5.14,1.84,3.15,0.804,4.5,5.68,4.82,2.2,4.09,7.18,6.7,1.67,1.41,1.74,3.67,1.8,3.75,0.561,2.51
ACTCGGACGACAAAGGTCAGAGCTACGCCAGTGA,3.61,4.04,1.27,3.23,0.325,4.37,4.45,5.09,2.65,4.51,0.324,2.18,0.163,-0.0873,2.37,3.4,-0.377,4.48,0.552,4.17
CCTATTAGTTGCCCATAAGGGCAACCGAAGCTCG,0.523,0.339,0.425,0.645,0.866,0.517,0.154,0.281,-0.263,0.0446,-0.00448,0.926,0.125,1.13,0.921,0.597,0.552,0.824,1.45,1.29
TCTTGTAGATCAGCAGGATAAGAAAGCTGGCCAA,-0.292,-0.433,-0.526,-0.411,-0.635,0.0173,-0.182,1.01,2.37,1.45,1.55,0.124,0.2,-0.242,-1.15,-0.413,-0.584,-0.151,-0.239,-0.505
CCTACTGGGCCACGAAAGTTCATTGATTCAGTGA,0.912,3.67,4.62,1.82,-0.000733,2.69,2.47,2.77,0.297,1.86,6.16,5.56,0.407,0.518,1.35,4.97,6.21,2.03,-0.507,2.72
TCAGACAGGTCAAGGTAACTCAGGTACGCAGTCG,4.86,4.63,0.984,3.22,0.435,4.62,3.57,4.27,3.93,4.13,2.85,2.73,0.0851,0.283,1.88,2.46,0.321,3.37,0.676,4.31
TCGTGTAGATCAAGCAGGTTAAGAAAGCCTGAGT,0.141,0.107,-0.392,0.143,-0.921,0.588,-0.429,0.747,2.07,1.61,1.24,-0.0546,-0.931,-0.429,0.148,0.421,0.251,0.318,0.0709,0.0461
ATATGTAGTTTAAGGGTCATTCAGGTTGGTTCGC,4.61,4.11,2.99,4.07,1.53,5.03,6.25,6.64,5.02,6.74,1.53,3.45,1.66,1.44,3.5,5.01,3.06,4.34,2.87,3.42
ACAGACAGGTGAGTGAAGGTAACTGAGCTGGACG,0.439,-0.0639,-0.513,-0.288,-0.405,0.393,0.534,0.106,-0.146,-0.11,0.252,0.903,-0.468,-0.756,-0.197,0.0727,-0.00734,0.487,-0.0985,0.632
CCTTACGGGTCAAGGTTATGGCACGGGTGGTACG,5.49,3.7,0.0981,2.81,-0.233,4.86,4.26,4.73,1.8,3.51,1.51,3.59,-0.207,-0.604,1.88,3.27,0.134,4.13,1.04,4.04
AATACAGGGTCACCGTAGGCCAGAGTACGCACAG,7.2,6.43,1.2,4.96,0.78,6.14,7.71,6.83,3.15,5.65,3.34,4.88,1.63,0.332,2.04,4.97,0.366,5.28,0.752,4.8
CAAACTACGTCAAGGTCAAAGTCGGTTTGTGCCA,4.66,4.23,2.86,3.54,1.01,4.35,1.43,2.55,0.626,1.7,0.822,1.93,0.681,0.932,2.33,4.63,2.94,4.28,0.409,4.04
CCTAGTTGGTCAAGGTCAGACACGCTATAGGTAC,2.19,2.38,1.11,2.12,0.541,2.78,1.85,2.26,0.813,1.73,1.83,2.54,0.343,0.91,2.01,2.52,1.51,2.45,2.36,3.6
TTACCACGGTGAAGGTCGTTGATCCCTCTGTAGA,1.28,1.71,0.151,1.26,-0.41,1.57,0.322,1.94,0.678,1.24,0.157,1.1,-0.118,-0.0664,0.191,1.13,0.169,1.59,-0.497,1.17
TCTGCTAGGTCAACGATGGTCACCTAATCTGCTA,3.57,2.97,0.264,2.05,-0.183,3.49,2.96,3.36,1.98,2.76,4.12,4.82,0.776,0.398,0.811,2.12,-0.994,2.8,-0.586,4.2
